# Experimental data reported in the supplement of paper PMC6555819.
# Assays:
# Experiment in all cases: PBM binding z-score (relative to random genomic background probes); higher = stronger binding; sequences stand for … in GC…GCGATTGACAGCGTAGAATGAAGG
# [1] = test system: PPARg:RXRa DBDmut IVT, anti-RXR (DBD mutation: RXRa K156A/R161A, NR concentration 270 nM, RXRa partner concentration 90 nM)
# Summary of the method: (§1)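 Binding buffer was PBS pH 7.4 with 2% milk, 0.02% Triton X-100, 1 mM DTT, 0.2 mg/mL BSA and 0.4 mg/ml salmon testes DNA. In it, ligand-free nuclear receptor dimers were incubated 1 h on custom Agilent 4×180K protein-binding microarrays carrying double-stranded probes. Antibodies against each partner (one per run) detected binding, and z-scores were calculated against random background probes after regression normalization of scanned fluorescence.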
# [2] = test system: PPARg:RXRa IVT, anti-PPARg (NR concentration 270 nM, RXRa partner concentration 90 nM)
# Summary of the method: as §1
# [3] = test system: PPARg DBDmut:RXRa IVT, anti-PPARg (DBD mutation: PPARg1 K132A/R137A, NR concentration 270 nM, RXRa partner concentration 90 nM)
# Summary of the method: as §1
# [4] = test system: PPARg DBDmut IVT, anti-PPARg (DBD mutation: PPARg1 K132A/R137A, NR concentration 270 nM)
# Summary of the method: as §1
# [5] = test system: PPARg homodimer (NR concentration 180 nM)
# Summary of the method: as §1
# [6] = test system: PXR:RXRa (NR concentration 270 nM, RXRa partner concentration 90 nM)
# Summary of the method: as §1
# [7] = test system: PXR homodimer (NR concentration 270 nM)
# Summary of the method: as §1
# [8] = test system: RARa:RXR (NR concentration 270 nM, RXRa partner concentration 90 nM)
# Summary of the method: as §1
# [9] = test system: RARa homodimer (NR concentration 270 nM)
# Summary of the method: as §1
# [10] = test system: RARb:RXRa (NR concentration 270 nM, RXRa partner concentration 90 nM)
# Summary of the method: as §1
# [11] = test system: RARb homodimer (NR concentration 270 nM)
# Summary of the method: as §1
# [12] = test system: RARg:RXRa (NR concentration 270 nM, RXRa partner concentration 90 nM)
# Summary of the method: as §1
# [13] = test system: RARg homodimer (NR concentration 270 nM)
# Summary of the method: as §1
# [14] = test system: RXRa DBDmut IVT, anti-RXR (DBD mutation: RXRa K156A/R161A, NR concentration 90 nM)
# Summary of the method: as §1
# [15] = test system: RXRa homodimer (NR concentration 180 nM)
# Summary of the method: as §1
# [16] = test system: THRa:RXRa (NR concentration 90 nM, RXRa partner concentration 90 nM)
# Summary of the method: as §1
# [17] = test system: THRa homodimer (NR concentration 90 nM)
# Summary of the method: as §1
# [18] = test system: VDR homodimer (NR concentration 270 nM)
# Summary of the method: as §1
Sequence,PBM binding z-score [1],PBM binding z-score [2],PBM binding z-score [3],PBM binding z-score [4],PBM binding z-score [5],PBM binding z-score [6],PBM binding z-score [7],PBM binding z-score [8],PBM binding z-score [9],PBM binding z-score [10],PBM binding z-score [11],PBM binding z-score [12],PBM binding z-score [13],PBM binding z-score [14],PBM binding z-score [15],PBM binding z-score [16],PBM binding z-score [17],PBM binding z-score [18]
ACAGACAGGCGATGAAGGTAACTCAGGCTATCAT,-0.645,-0.444,-0.214,0.247,0.743,-0.467,0.0486,-0.431,-0.0743,-0.249,-0.109,-0.163,0.174,-0.246,-0.0483,0.512,-0.0858,-0.339
TCGAGTAGGTTACTAATGGGGCATTCAGCTTTCT,3.02,2.39,0.0923,-0.475,-0.0554,0.00033,-0.441,0.224,-0.684,0.494,0.14,0.367,0.0579,0.272,0.291,-0.11,-0.967,-0.245
ACTAGCCGGCCAAGTTTGGGTCACTCAAACAAAG,-0.561,0.67,-0.942,-0.912,0.449,0.729,-0.476,1.25,-0.454,1.5,2.27,1.35,1.48,-0.475,0.851,2.15,1.23,0.121
CCTACTGGGACATTCAGAGGTCATTGATCATATG,4.26,3.96,0.709,0.697,3.07,5.15,3.43,4.96,1.35,3.11,4.09,3.72,3.06,1.77,4.05,3.38,1.9,4.08
GCTAGTTGGTCAGTAAAAGGTCACACTCCGGTCG,1.66,2.87,-0.175,0.207,3.12,4.77,0.877,5.45,1.9,4.3,5.07,5.14,4.48,0.827,5.23,3.58,2.19,1.59
AGAATGAGGATAAGATCAGGGAAACAGAATACAT,-0.0375,-0.0536,-0.123,0.538,0.327,-0.171,0.272,0.067,0.354,0.0475,-0.0231,0.224,0.322,-0.458,0.578,1.42,0.69,-0.103
CCTTACGCGTCACTCCAGGTTATAGCATCGGAGT,0.0955,0.368,0.286,1,1.16,0.484,0.825,0.345,0.837,0.333,0.704,0.409,0.416,0.6,0.294,2.62,1.07,0.782
TCTTGTAGATCATGCAGGTTAAGAAAGCCTGAGT,1.44,0.879,0.847,1.07,0.117,0.641,0.527,0.812,0.221,0.285,0.268,0.108,0.0949,0.784,0.65,0.509,-0.0439,0.115
TAGCCTAGGTCATTCAGGGGCCAGTGTAGAAAGC,1.87,2.74,0.0729,-0.141,1.39,2.27,-0.259,3.32,-0.591,3.96,3.6,6.11,4.75,1.83,3.15,3.58,0.809,1.58
CGTCCAAGGTCAGCAGGTCCGTGAAAGCGACGTG,2.55,2.38,-0.178,-1.09,1.99,2.47,0.631,3.08,0.18,4.86,4.13,5.15,5.97,2.96,3.76,3.59,1.92,2.71
TCTATTTGTTGATTAGGGCAACCGAAACAGCGGA,1.93,1.79,1.53,1.99,1.59,0.675,0.358,0.837,1.13,1.09,0.77,0.864,0.859,1.28,0.492,0.89,0.561,0.505
CCAGACAGGTGAGAAAGTAACTCAGCCTCGATTA,0.811,0.252,-0.222,-0.131,0.452,-0.35,0.307,0.117,0.86,0.141,0.0469,0.0483,0.249,0.169,0.0557,-0.0555,-0.123,-0.255
CGAACTAGGTCAGAACAGGGCAGTGAAGGATGAT,7.23,7.22,1.72,-0.191,1.19,1.26,0.00717,0.81,0.0682,3.15,2.52,2.65,3.35,0.463,1.28,2.69,0.148,0.0633
CAGCCTAGGTCAGAGCCAGTATAGGAGGAACGTT,1.93,1.53,-0.412,-1,0.951,0.261,-0.164,0.723,0.33,3.08,2.13,2.87,3.5,0.588,1.5,1.76,0.271,-0.348
GGTAGTTGGTCAGTAAAAGGTCACACACCGGTCG,0.823,3.16,0.932,0.24,4.48,4.95,1.37,5.68,3,4.28,5.4,5.49,4.84,-0.0829,5.45,3.72,2.3,2.2
